Compound activity as filed in PubChem.
An excerpt weighted towards active compounds, which were near 6.2% of everything screened.
KB-V1 cytotox = KB-V1 MDR subline cytotoxicity. KB-V1 MDR cells viability, CellTiter-Glo, 72 h. Potency, µM (highest dose often 46.1 µM), hits mostly cytotoxic. actives 3.4% (n = 400,000). AID 1347076; further: on the % scale 0 is the no-effect control and ±100 the full control effect; nearly all actives have a fitted effect of over 60% in size
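qHTS viability screen in drug-selected KB-V1 MDR cells: 72 h compound treatment at 37 degrees C, ATP luminescence end point.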
KB-3-1 cytotox = kills parental KB-3-1 adenocarcinoma cells; KB-3-1 viability, CellTiter-Glo ATP luminescence, 72 h; Potency, µM (doses to about 46.1 µM), most hits filed as cytotoxic; actives 1.4% (n = 400,000); AID 1347075; further: on the % scale 0 is the no-effect control and ±100 the full control effect; nearly all actives have a fitted effect of over 60% in size
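Parental KB-3-1 viability, qHTS format: 72 h compound exposure, 37 °C; CellTiter-Glo; media-only wells and DMSO plates as controls; concentration-effect fits on corrected data.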
HT1080NT lethal = kills 2HG-producing HT-1080-NT fibrosarcoma cells; actives 1.6% (n = 360,000); Potency, µM (titrated, usually from 46.1 µM), for the others: at the top dose activity, negative = less viability, usual class: cytotoxic; HT-1080-NT fibrosarcoma viability, CellTiter-Glo ATP luminescence, 48 h;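 further: NT is the 2HG producing partner of a matched IDH1 knockdown line; 0% = DMSO-treated cells and -100% = media-only wells without cells; nearly all actives have a fitted effect of over 55% in size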
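Viability by CellTiter-Glo luminescence after 48 h compound exposure at 37C of HT-1080-NT cells (750/well, RPMI, 5% FBS). % activity scaled between DMSO wells and medium-only wells, then curve-fitted and categorized by curve class.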
HT1080 IDH1KD tx = HT-1080 IDH1 knockdown cell toxicity (counter line); HT-1080 IDH1 knockdown viability, ATP luminescence, 48 h; Potency, µM (doses to about 46.1 µM), inactives show top-dose activity, negative = toxicity, hits mostly cytotoxic; actives 2% (n = 360,000); AID 686971;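 further: 0% = DMSO wells and -100% = cell-free medium wells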
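Assay cells: HT-1080 with IDH1 knockdown, 750 per well, RPMI/5% FBS. Exposure: 48 h at 37 °C following 2 h pre-incubation. Read: CellTiter-Glo luminescence; fitted concentration-response, curve class assigned.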
ATXN viability = viability counter-screen for ATXN expression inhibitors; S2 cells (HEK-293 line with an ATXN2-luciferase reporter) viability, CellTiter-Fluor protease fluorescence, 24 h; Potency, µM (series often up to 56.7 µM), usual class: cytotoxic; actives 0.49% (n = 400,000); further: nearly all actives have a fitted effect of over 40% in size
ATXN2 expr inh = reduces ATXN2 reporter expression in HEK-293 cells | Potency, µM (titrated, usually from 57 µM), for the others: at the top dose activity change, negative = inhibition, actives largely listed as inhibitors | HEK-293 ATXN2-luciferase reporter, luminescence, 24 h | actives 0.72% (n = 360,000); further: on the % scale 0 is the no-effect control and ±100 the full control effect; nearly all actives have a fitted effect of over 55% in size
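ATXN2-luciferase reporter cells (luciferase flanked by upstream and downstream ATXN2 gene portions) were treated 24 h at 37 °C with compounds at up to 57 uM. SteadyGlo luminescence gave expression; GF-AFC fluorescence gave viability.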
An asterisk follows results filed as active; i = inactive; u = inconclusive; x = no result given; ! = not confirmed by another sample; [ ] = remark or other dose. The call rests on the fitted dose curve; in most records, active means well fitted curve in the direction sought with a large enough effect; inconclusive means small, poorly fitted or top-dose-only effect, or another doubt; inactive means no such curve, though single readings can be large; an effect the other way counts as inactive or inconclusive. Potency means the concentration at half of the fitted maximal effect.

SMILES	KB-V1 cytotox	KB-3-1 cytotox	HT1080NT lethal	HT1080 IDH1KD tx	ATXN viability	ATXN2 expr inh
Cc1ccc(S(=O)(=O)N2CCN(c3nc(Nc4ccccc4O)nc4ccccc34)CC2)cc1	x	x	19%	18%	x	x
Cc1cc(NC(=O)Nc2nnc(N(C)Cc3ccccc3)s2)ccc1Br	i	i	x	x	x	x
COC(=O)c1cc(OC)c(OC)cc1NCC(=O)Nc1ccc(C)cc1	23µM*	i	0%	2%	u	-1%
O=C(Nc1ccc([N+](=O)[O-])cc1)Nc1ccc(Cl)cc1F	18µM*	u	-3%	-12%	i	u
O=C(Nc1ccc(Cl)cc1)Nc1cccc(C(=O)O)c1	i	i	5%	-2%	i	8.9µM*
CC1CCCCN1C(=O)c1ccc(OC2CCN(S(=O)(=O)N(C)C)CC2)cc1 (centres undefined)	23µM*	i	-17%	u	i	23%
Cc1ccc(C(=O)O/N=C(\N)c2ccccn2)c(C)c1	u	u	16µM*	15µM*	u	u
CCOc1ccc(NCc2nnc(SCc3ccc(Cl)cc3)n2-c2ccccc2)cc1	4.6µM*	u	-9%	-19%	i	-28%
CC(C)C(OC(=O)CN1C(=O)COc2ccccc21)C(=O)NC1CCCCC1 (centres undefined)	u	i	23%	7%	x	-15%
Cc1ccc(S(=O)(=O)N(C)CCCC(=O)Nc2ccccn2)cc1	i	i	19%	21%	i	-5%
COC(=O)c1cc(OC)c(OC)cc1NC(=O)Cc1ccccc1[N+](=O)[O-]	2.3µM*	i	1%	u	i	32%
COc1cc(C(=O)Nc2cccc(C)n2)ccc1OCC(=O)N1CCOCC1	i	i	-3%	7%	i	0%
Cc1cnc(NC(=O)C2CC(=O)N(c3cccc(Cl)c3)C2)s1 (centres undefined)	21µM*	u	-2%	1%	u	0.56µM*
O=S1(=O)C=C(SCc2ccc(F)cc2)Nc2ccccc21	i	i	26%	11%	i	-5%[11.3 µM]
COc1ccc(Cn2cc(S(=O)(=O)c3ccc(C)cc3)c(=O)c3cc(F)ccc32)cc1	i	i	x	x	i	8%
CCc1cnc2c(c1SC(C(C)=O)C(=O)N(C)C)c(=O)n(C)c(=O)n2C (centres undefined)	i	i	x	x	x	u
CNS(=O)(=O)c1cccc(C(=O)OCC(=O)c2c(N)n(C)c(=O)n(C)c2=O)c1	i	i	1%	8%	i	14%
O=C(O)c1cccc(N2C(=O)C=CC2=O)c1	i	i	16%	0%	i	x
CCN(CC)c1ccc(NC(=O)c2cccc(F)c2)c(C)c1	u	5.8µM*	u	16µM*	i	-6%
O=C1/C(=C\c2ccc3c(c2)OCO3)CCC/C1=C/c1ccc2c(c1)OCO2	i	i	-15%	-1%	i	13%
COc1ccc(-c2cc(C3CCN(Cc4cccc(C(F)(F)F)c4)CC3)[nH]n2)cc1	u	u	16µM*	u	i	u
CCOc1ccc(S(=O)(=O)N2CCN=C2c2ccccc2)cc1	12µM*	u	u	-27%	i	-26%
COC(=O)c1cc(OC)c(OC)cc1NCC(=O)Nc1ccc(OC)c(OC)c1	u	i	1%	0%	i	-7%
COc1ccc(COc2ccccc2C(=O)NCc2ccccc2)cc1F	15µM*	i	-2%	-16%	u	u
CNC(=O)C1CCC(Cn2c(=O)c3sccc3n(CC(=O)Nc3cc(C)cc(C)c3)c2=O)CC1 (centres undefined)	u	i	x	x	i	0%
SMILES	KB-V1 cytotox	KB-3-1 cytotox	HT1080NT lethal	HT1080 IDH1KD tx	ATXN viability	ATXN2 expr inh
CC1CCCN(c2nc3c(c(=O)n(C)c(=O)n3C)n2CCSc2nc3ccccc3s2)C1 (centres undefined)	10µM*	u	-4%	-10%	i	-12%
COc1ccc(NC2=C(c3ccc(OC)cc3)C(=O)c3ccccc32)cc1	5.2µM*	i	-11%	6%	i	20%
O=C(CNC(=O)c1ccc(F)cc1)OCc1cc(=O)n2nc(C3CC3)sc2n1	i	i	x	x	i	4%
CCOC(=O)c1sc(NC(=O)CN2CCN(c3ccc(OC)cc3)CC2)nc1C	u	i	-4%	5%	i	-9%
CCn1c(SCC(=O)N2CCN(c3cccc(Cl)c3)CC2)nc2ccccc2c1=O	9.2µM*	i	-5%	-11%	i	-8%
COc1ccc(/C=N/NC(=O)CCn2c3ccccc3c3ccccc32)cc1O	i	u	1.4µM*	u	i	-1%
COc1ccccc1NC(=O)CN(c1cc(C)cc(C)c1)S(=O)(=O)c1c(C)[nH]c(=O)[nH]c1=O	i	i	x	x	i	-2%
CC(=O)CSc1ncnc2nc[nH]c12	i	i	-29%	1%	i	-7%
COc1ccc(NS(=O)(=O)c2cc(NC(=O)c3ccc(Cl)cc3)ccc2N2CCOCC2)cc1	5.8µM*	u	2.3µM*	2.6µM*	u	-16%
O=C(COc1ccc(S(=O)(=O)NC2CCCCC2)cc1)N1CCN(c2ccc(F)cc2)CC1	u	16µM*	u	-13%	u	u
O=[N+]([O-])c1c(NCCCO)cc(N2CCCCCC2)c2nonc12	i	i	-12%	-2%	u	-27%
Cc1cccc(C(=O)Nc2ccc(N3CCC(N4CCCCC4)CC3)c(C(=O)O)c2)c1	i	i	x	x	i	16%
CCOC(=O)c1ccc(-c2c(-c3cc(OC)c(OC)c(OC)c3)noc2C)cc1F	12µM*	1.6µM*!	u	1.8µM*	u	-13%
O=C(Nc1cccc(C(F)(F)F)c1)c1cc(-c2ccc(Cl)s2)nc2ccccc12	i	i	x	x	i	2%
CCN1CCN(Cc2ccc(NC(=O)c3ccc(C)c(NC(=O)c4cncc(-c5cccs5)c4)c3)cc2C(F)(F)F)CC1	u	u	21µM*	18µM*	x	14µM*
OC[C@@H]1CN(Cc2ccc(-c3ccccc3)cc2)C[C@H](n2cnc3c(NCc4ccc(F)cc4)ncnc32)O1	u	u	18µM*	u	u	u
COc1ccc2c(c1)-c1nc(-n3ncc(C(=O)NCc4cccc(C)n4)c3C3CC3)ncc1CC2	x	x	x	x	i	x
C=C(C)COc1ccc(-c2ncncc2-c2ccc(Br)cc2)c(O)c1	i	i	u	-28%	x	-13%
COc1ccccc1N1CCN(C(=O)c2c(C)cc(=O)oc2C)CC1	i	i	19%	13%	i	-7%
OC(CNCCC(c1ccccc1)c1ccccc1)COc1ccccc1 (centres undefined)	u	i	u	23µM*	u	u
